Experimental findings from PubChem BioAssay (NCI) are described below.

Some test systems named below: T-47D breast; BT-549 breast; MDA-MB-435 melanoma; SW-620 colon; MCF7 breast; HCT-116 colon; HCC-2998 colon; KM12 colon.
Test in all cases: NCI-60 one-dose screen, 48 h (100 = growth as untreated, 0 = no growth, -100 = all killed)
Common to all, as to details: 10 µM unless noted

Each structure is given as a SMILES string. About 83,000 compounds went through this panel and 20% of them were active in at least one assay; those are over-represented in the sample as a whole.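 Values shown are percent growth following 48 h exposure of cells in 96-well plates to a single concentration of compound; below 10 was considered active.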 A number with no mark means an inactive call. Activity calls are given as the source filed them.

On to `CCCCCCCCCCCC1=NC(C)(C)CN1CCO`, for which the growth was 65.2% with T-47D breast; 80.6% in the assay on BT-549 breast; 8.66% (active) with MDA-MB-435 melanoma; 23.1% in the assay on SW-620 colon; 30.3% with MCF7 breast; 17.8% with HCT-116 colon. Further, the growth is -17.5% (active) in the assay on HCC-2998 colon and 29.1% in the assay on KM12 colon.

Turning to `COc1cc(NC(=O)CSc2nc3ccc(Cl)cc3c(=O)n2Cc2ccccc2)cc(OC)c1OC`, the growth with T-47D breast was 55.7%; in the assay with BT-549 breast, 31.2%; in the assay on MDA-MB-435 melanoma it was 78.2%; in the assay on SW-620 colon it was 81.6%; with MCF7 breast it was 70.2%; with HCT-116 colon, 51.6%. Moreover, the growth is 90.5% in the assay with HCC-2998 colon and 51.5% with KM12 colon.

In the case of `Oc1c(C(Nc2cccc3ccccc23)c2ccccc2)ccc2cccnc12` (stereo not given), the growth in the assay with T-47D breast is 49.1%; with BT-549 breast, -16.1% (active); with MDA-MB-435 melanoma it was 42.3%; in the assay on SW-620 colon it was 37.6%; in the assay with MCF7 breast it was 25.8%; in the assay on HCT-116 colon, 15.6%. Besides, the growth in the assay on HCC-2998 colon was 27.5%; in the assay on KM12 colon it was 36%.

As to `CC(C)OC1OC(OC(C)C)C(OC(C)C)OC1OC(C)C` (stereo not given), the growth in the assay with T-47D breast was 115%; in the assay on BT-549 breast, 102%; in the assay on MDA-MB-435 melanoma, 110%; with SW-620 colon it was 96.2%; in the assay with MCF7 breast, 103%; in the assay with HCT-116 colon, 88.5%. Besides, the growth was 121% in the assay with HCC-2998 colon and 95.2% in the assay on KM12 colon.

With `Cc1ccc(C)c(NC(=O)c2sc3c(=O)[nH]cnc3c2C)c1`, the growth in the assay with T-47D breast is 86.9%; with BT-549 breast it was 80.2%; in the assay on MDA-MB-435 melanoma, -36% (active); with SW-620 colon it was 42.8%; in the assay on MCF7 breast, 62.8%; with HCT-116 colon it was 68.3%. In addition, the growth is 87.7% in the assay on HCC-2998 colon and 46.2% in the assay with KM12 colon.

Turning to `CCN(CC)c1ccc(/C=N/NC(=O)C[N+](C)(C)C)cc1`, the growth with T-47D breast is 101%; with BT-549 breast, 103%; in the assay with MDA-MB-435 melanoma, 110%; in the assay on SW-620 colon, 101%; in the assay with MCF7 breast it was 96.9%; in the assay on HCT-116 colon, 102%. Further, the results for the growth in the assay with HCC-2998 colon and in the assay on KM12 colon were 104% and 102%, respectively.

For `CC1(C)CC(=O)c2cc3c(N)c(C(=O)Nc4ccc(Cl)cc4)sc3nc2C1`, the growth was 96.2% in the assay with T-47D breast; 125% in the assay with BT-549 breast; 109% in the assay on MDA-MB-435 melanoma; 109% with SW-620 colon; 103% in the assay with MCF7 breast; 108% in the assay on HCT-116 colon. Also, the growth in the assay on HCC-2998 colon was 116%; in the assay with KM12 colon, 117%.

For the compound `C=CCN(CC#N)CC=C`, the growth is 101% in the assay with T-47D breast; 116% in the assay with BT-549 breast; 101% in the assay with MDA-MB-435 melanoma; 107% in the assay on SW-620 colon; 95% in the assay with MCF7 breast; 98.1% in the assay on HCT-116 colon. The figures for the growth in the assay on HCC-2998 colon and with KM12 colon were 118% and 108%, respectively.

As to `CCCCOc1nc2ccc(C)cc2cc1/C=C/C(=O)/C=C(O)/C=C/c1cc2cc(C)ccc2nc1OCCCC`, the growth in the assay on T-47D breast is 89.2%; in the assay on BT-549 breast, 90.8%; with MDA-MB-435 melanoma, 107%; in the assay with SW-620 colon, 107%; in the assay on MCF7 breast, 100%; in the assay on HCT-116 colon, 87.6%. For the same compound, the growth in the assay on HCC-2998 colon is 108%; in the assay on KM12 colon, 102%.

Take `O=C1CCCN1C1CCN2CCCc3cccc1c32` (stereo not given): the growth in the assay with T-47D breast was 94.1%; in the assay on BT-549 breast, 134%; in the assay on MDA-MB-435 melanoma it was 108%; with SW-620 colon it was 108%; with MCF7 breast, 96.9%; in the assay with HCT-116 colon, 101%. The growth was 105% with HCC-2998 colon and 109% in the assay on KM12 colon.

On to `CNC(=O)c1c(NC(=O)c2cccc(C(F)(F)F)c2)sc2c1CCC(=O)C2`, for which the growth was -32.8% (active) in the assay with T-47D breast; -14.8% (active) in the assay with BT-549 breast; 4.37% (active) in the assay with MDA-MB-435 melanoma; -17.8% (active) in the assay with SW-620 colon; 0.296% (active) in the assay with MCF7 breast; 0.607% (active) in the assay with HCT-116 colon. The figures for the growth in the assay on HCC-2998 colon and in the assay with KM12 colon were -33.3% (active) and -12.9% (active), respectively.

For the compound `CN(C)c1nc(-c2cccs2)n2nc(-c3ccco3)cc2n1`, the growth is 53.5% with T-47D breast; 94% with BT-549 breast; 104% in the assay on MDA-MB-435 melanoma; 96.7% in the assay on SW-620 colon; 36.3% in the assay with MCF7 breast; 91.4% in the assay with HCT-116 colon. The growth in the assay on HCC-2998 colon was 93.9%; with KM12 colon, 81.4%.

With `Nc1c(N)c2ccccc2c2ccccc12`, the growth is 104% in the assay with T-47D breast; 112% in the assay with BT-549 breast; 107% in the assay on MDA-MB-435 melanoma; 103% with SW-620 colon; 98.3% with MCF7 breast; 114% in the assay with HCT-116 colon. The growth in the assay with HCC-2998 colon was 103%; in the assay with KM12 colon it was 116%.

For the compound `CCOC(=O)C(Cc1ccccc1)n1c(O)c(/C=N/c2ncc(Cc3ccc(Cl)cc3Cl)s2)sc1=S` (stereo not given), the growth was -3.64% (active) in the assay with T-47D breast; -1.04% (active) with BT-549 breast; 17.2% in the assay on MDA-MB-435 melanoma; 12% in the assay with SW-620 colon; 3.1% (active) with MCF7 breast; 1.61% (active) in the assay with HCT-116 colon. For the same compound, the growth in the assay on HCC-2998 colon was 16.5%; with KM12 colon it was 10.8%.

For `S=C(Nc1ccc(Cl)cc1)Nc1ccc(Cl)cc1` (tested in a mixture with another compound), the growth in the assay with T-47D breast is 11.6%; in the assay with BT-549 breast, 12.8%; in the assay on MDA-MB-435 melanoma, 3.6% (active); in the assay with SW-620 colon, 11.8%; in the assay on MCF7 breast it was 7.15% (active); in the assay on HCT-116 colon, 0.154% (active). In addition, the growth with HCC-2998 colon is 17.8%; in the assay on KM12 colon, 3.43% (active).
